Test results from ChEMBL document CHEMBL3988442, “University of Dundee, Small-Polar-MMV Screening Library” (2021).
Hit rate of the full screen: of about 48,000 compounds, about 13,000 (27%) showed an effect of 50% or more. This is one part of the list.

System: Wolbachia pipientis
Assay: Anti-Wolbachia Cell-Based Screen
Format: functional
Set-up: scale not given: in the data most compounds retested in dose-response had high values
Conditions: 5 µM

SMILES | Percent Effect
CC(=O)N1CCCC2(CCN(C(=O)c3nn(C)c4ccccc34)CC2)C1 | -40.55%
Cn1c(CO)nnc1SCc1c(F)cccc1Br | 6.099%
Cc1cc(C)cc(C(=O)Nc2ccc(CC3CC(=O)NC3=O)cc2)c1 (configuration not stated) | -7.063%
COCc1noc(-c2ccc(N3CCCCC3CCCO)nc2)n1 (configuration not stated) | 5.834%
Cc1nc(C)c2c(n1)CCN(Cc1ccco1)CC2 | -8.406%
Cc1ccc(-c2cc(C(=O)NCCN3CCOCC3)n[nH]2)s1 | 2.618%
COc1ccc2c(c1)CN(CC(=O)NC1CCCC1)CC2 | 115.8%
CN(C)C(=O)N1C[C@@H](C(=O)NCc2ccco2)C[C@H]2OCC[C@H]21 | 111.8%
CC(C)n1cnnc1CN(C)Cc1ccc(CN(C)S(C)(=O)=O)o1 | -6.062%
Cc1csc(CN(CC2CCCO2)C(=O)c2occc2C)n1 (configuration not stated) | -7.004%
C=Cn1ncc(CN2C[C@@H]3C[C@@H](O)CN3C[C@@H]2Cc2ccccc2)c1C | 135.2%
COC(=O)NCCCC(=O)NC1(c2cccc(Cl)c2)CC1 | -10.63%
Cc1ccc(NC(=O)NCC2(N3CCOCC3)CCSC2)c(C)c1 (configuration not stated) | -11.49%
Cc1nnc(C2Cc3ccccc3CN2Cc2ncc(C(C)(C)C)o2)o1 (configuration not stated) | 21.52%
O=C(C1CCCC1)N1CC2(CCN(C3COC3)C2)Cc2ccccc21 (configuration not stated) | 95.07%
NC(=O)NC(CC(=O)NCCc1cccc(F)c1)c1ccccc1 (configuration not stated) | -0.165%
Cc1nn(C)c(C)c1C(=O)N1CCN(C(=O)CC2CCCCC2)CC1 | -14.94%
c1coc(CN2CCn3c(CN4CCOCC4)nnc3C2)c1 | 0.1546%
CCn1ccnc1CN1CCCC(N(C)CCc2ccccc2)C1 (configuration not stated) | 3.806%
Cc1cc(C(=O)NCC(C)C)c2c(C3CCCN3)noc2n1 (configuration not stated) | 114.1%
COc1cccc(OCc2cc(C(=O)NC[C@H]3CCCN3)n[nH]2)c1 | -9.254%
Cc1ccccc1NC(=O)N1CC[C@@H]2CN(C)S(=O)(=O)[C@@H]2CC1 | -6.47%
Cc1noc(C)c1CN1C[C@@H](C(=O)O)[C@H](c2ccccn2)C1 | -12.63%
CSc1ccsc1C(=O)NC(Cc1ccccc1)C(N)=O (configuration not stated) | -23.55%
Cc1nonc1N1CCN(Cc2nc(CC3CC3)no2)CC1 | -9.131%
Cc1cc(-n2cncn2)ccc1C(=O)N(C)CC(F)(F)C(F)(F)F | -10.14%

SMILES | Percent Effect
COc1ccccc1N1CCN(c2nc(N)nc3[nH]cnc23)CC1 | 106.2%
CCC(=O)N1CCC2(CC1)COc1ccccc1S(=O)(=O)N(C)C2 | 3.45%
CN1Cc2ccccc2CC2(CCN(Cc3nccn3C)CC2)C1=O | 94.48%
CCc1csc(CCNC(=O)C2CC(=O)N(C(C)C)C2)n1 (configuration not stated) | 2.498%
COC(CNC(=O)c1cn(C)nn1)c1ccccc1C (configuration not stated) | -14.48%
O=C(NCCCn1cncn1)NCC(c1ccco1)N1CCCCC1 (configuration not stated) | 9.107%
Cc1nc(CCNC(=O)NCC(O)c2cccc(Cl)c2)cs1 (configuration not stated) | 5.885%
O=C(O)C(F)(F)F.c1csc(CN2C[C@@H](n3cccn3)[C@H]3OCCC[C@H]32)c1 | 9.631%
c1cc(CCN2CCCC2CN2CCCC2)ccn1 (configuration not stated) | 17.12%
Cn1ccc(C(=O)NCc2ccc(CN3CCCC3)cc2)cc1=O | 100.9%
CCN1CCCC(O)(CNCc2ccc3c(c2)OCO3)C1 (configuration not stated) | -9.558%
Cc1nnc(NC(=O)NCCCN2CCC(C(N)=O)CC2)s1 | 105%
CCOc1ccc(CCC(=O)N2CC[C@H]3C(=O)NCCO[C@H]3C2)cc1 | 8.218%
O=C(Cc1ccccc1)N1CCC(c2nnc(-c3ccccn3)o2)CC1 | 100.4%
CC(=O)NCc1nccnc1C1CCN(C(=O)c2cc[nH]n2)CC1 | 109%
Br.Cc1ccc(OCCCSC2=NCCN2)cc1 | 5.255%
CC(C)c1nccc(CN(C)Cc2cnn(-c3ccccc3)c2)n1 | 112.3%
CC(C)n1ccnc1CN1CCOC(CCc2ccccc2)C1 (configuration not stated) | -13.14%
CC(=O)N1N=C(c2ccccc2)OC1C(=O)NCC(=O)OC(C)(C)C (configuration not stated) | 126.7%
CCCNC(=O)c1ccc(S(=O)(=O)NC2(COC)CCCC2)cc1 | -2.263%
O=C(NCC1CCOC1)c1csc(Cc2ccccc2)n1 (configuration not stated) | 5.242%
O=C(NC(C1CC1)C1CC1)c1cccc[n+]1[O-] | 1.029%
NC(=O)CN1CCCC(C(=O)N2CCC(Oc3ncccn3)CC2)C1 (configuration not stated) | -4.684%
Cc1noc(C)c1CCCNC(=O)C1CCCN(C(=O)C2CC2)C1 (configuration not stated) | -0.7156%
COc1ccc(OC)c(-n2cnnc2COC(C)C)c1 | -1.207%
COc1ccc2c(c1)OCC(Cc1ccc(CN)cn1)C2 (configuration not stated) | -20.89%

SMILES | Percent Effect
CN(C)Cc1cnc2n1CCN(C(=O)Cc1cccc(F)c1)CC2.O=C(O)C(F)(F)F | -14.88%
COc1cccc(CN2CCC(CO)(Cc3ccc(Cl)cc3)CC2)c1O | -4.953%
Cc1nccn1-c1ccc(C(C)NCCc2ccccn2)cc1 (configuration not stated) | 8.244%
C/C(=C\c1ccco1)CN(C)C(C)c1ccccn1 (configuration not stated) | 4.306%
Cn1ccc(C(=O)N2CCCCC23CC(=O)N(Cc2ccccc2)C3)n1 (configuration not stated) | -1.004%
CCc1cn[nH]c1C1CCCN(C(=O)c2cnc(NC(C)C)nc2)C1 (configuration not stated) | -3.348%
Cc1cc(C)n(C2CCCN(C(=O)c3cccc4c3OCO4)C2)n1 (configuration not stated) | 86.78%
COc1cc(N2CC[C@@H]3O[C@H](C(=O)N(C)C)C[C@@H]32)ncn1.O=C(O)C(F)(F)F | 99.56%
Cc1cnc(N2CCC3(CC2)CC(N(C)Cc2ccncc2)C3)nc1.O=C(O)C(F)(F)F.O=C(O)C(F)(F)F | -8.3%
CN(Cc1cn[nH]c1-c1ccc(F)cc1)C(=O)CCC1CC1 | -8.61%
CCC(C)NC(=O)CCn1ccc(C)n1 (configuration not stated) | 122.6%
Cc1ccccc1C(NC(=O)CNC(=O)c1ccoc1C)C(C)C (configuration not stated) | -4.038%
CCn1nc(C(C)C)cc1C(=O)N1CC(OCc2ccccc2F)C1 | -12.74%
Cc1[nH]ncc1CCCNC(=O)Nc1ccc(F)cc1 | 17.19%
COc1ccc(C(=O)N(CCO)Cc2ccccc2)c(OC)n1 | 150.7%
O=C(C1CC1)N1Cc2[nH]nc(COCc3cccnc3)c2C1.O=C(O)C(F)(F)F.O=C(O)C(F)(F)F | 96.05%
Cn1nc(C2CN(C(=O)c3ccncc3)C2)c2nccnc21 | 104.9%
O=C1NCCCc2[nH]c(Cc3cccc(F)c3)nc21 | -0.783%
Cc1cc2c(=O)n3c(nc2s1)CCN(Cc1[nH]cnc1C)CC3.Cl | 117%
Cc1nc(CN2C(=O)C[C@H]3[C@H]2CCN3CC2CCOC2)cs1.O=C(O)C(F)(F)F (some centres not stated) | 100.2%
NC(=O)C1CCCN1CCCc1ccc(Cl)cc1 (configuration not stated) | -0.6682%
Cc1oc(-c2ccco2)nc1CC(=O)N1CCC(C(O)C(F)(F)F)CC1 (configuration not stated) | 3.492%
CCN(CC)S(=O)(=O)CCNC(=O)c1cc2cccc(F)c2o1 | -15.07%
Cc1nccc(N2CC[C@@H]3[C@@H](CCC(=O)N3CCc3ccccc3)C2)n1 | -6.653%
Cc1ncc2c(n1)CCCC2NC(=O)c1ccccc1C(=O)O (configuration not stated) | 116.6%
COc1cccc([C@H]2CN(C(=O)c3scc4c3CCCC4)C[C@@H]2N)c1 | -10.32%

SMILES | Percent Effect
Cc1c(NCC(C)(C)C)cccc1C(=O)N(C)Cc1ncnn1C | 4.357%
CCC(C)NC(=O)CS(=O)(=O)Cc1ccccc1Cl (configuration not stated) | -0.4939%
CCC(=O)N1CSCC1C(=O)Nc1ccccc1-c1cccs1 (configuration not stated) | -5.499%
O=C(c1scc2c1OCCO2)N1CCOC(Cc2cccc(F)c2)C1 (configuration not stated) | -18.9%
Cc1ccc(CNC(=O)c2nc3c(o2)CN(C(=O)c2cccnc2)C3)o1.O=C(O)C(F)(F)F | -4.272%
CCc1cnc(C)nc1NCCN1CCOCC1 | -2.451%
Cc1nnc2n1CCN(C(=O)C(OC1CCCC1)c1ccccc1)C2 (configuration not stated) | 0.08716%
Cn1cc(C(=O)N2C[C@@H]3CN(S(C)(=O)=O)CCO[C@@H]3C2)cn1 | 95.46%
COc1cccc(CN2CC[C@H](c3nnc(-c4ccco4)o3)C2)c1 | 18.39%
COc1ccccc1CC(=O)NS(=O)(=O)c1ccc(NC(C)=O)cc1 | 120.5%
CCOC(=O)NC(CNC(=O)c1cc(Cl)ccn1)CC(C)C (configuration not stated) | 7.591%
CCc1nc(CN2CCOC(Cn3nc(C)nc3C)C2)no1 (configuration not stated) | 5.512%
NC(=O)CCN1C(=O)CC(Cc2ccc(F)cc2)C1=O (configuration not stated) | 3.459%
Cn1cc(Br)c(=O)c(NS(=O)(=O)c2ccc(F)cc2)c1 | -3.18%
O=C(CCOc1cccc(F)c1)N1CCCC(n2cncn2)C1 (configuration not stated) | -0.888%
CN(C)C(=O)CO[C@H]1COCCN(C2CCOCC2)C1 | -5.811%
CCOC(=O)c1n[nH]cc1CN1CCCC(N(C)Cc2ccccc2)C1 (configuration not stated) | -2.39%
CCN1CCc2c(sc3c2C(=O)NC(/C=C/c2ccco2)N3)C1 (configuration not stated) | 144%
CCOc1ccc(CNCCCn2ccnc2)cc1OC | -15.55%
CN(Cc1ccc(-n2cccn2)cc1)c1nc(N)nc2c1CCNCC2 | 3.985%
CN(C)Cc1cnc2n1CCN(Cc1ccsc1)CC2.O=C(O)C(F)(F)F.O=C(O)C(F)(F)F | -11.04%
CCc1ccc(C(C)NC(=O)CCc2nc(-c3nnc[nH]3)no2)cc1 (configuration not stated) | 0.9549%
COc1cccc(CC(=O)N2CC[C@@H]3CN(C)S(=O)(=O)[C@@H]3CC2)c1 | 102.6%
CC(C)CNC(=O)C1=NOC2(CCN(Cc3cccc(C#N)c3)C2)C1 (configuration not stated) | 102.8%
